These results are taken from PubChem BioAssay.

SMILES strings stand for the structures.

The target in the assay is Carbonic anhydrase 2 (Homo sapiens) (UniProt P00918). Description: compounds binding carbonic anhydrase 2 – biochemical, small-molecule microarray, Alexa647-labelled CAII, profiling panel (AID 1122). Particulars: CAII-A647 binding fluorescence, higher = more signal.
`O=C(O)C1=CC[C@H]2C(=O)N(c3ccccc3)C(=O)[C@@H]12`: the composite z-score was determined as 0.425.

The molecule `CCc1cccc(NC(=O)O[C@H]2[C@H](OC(=O)Nc3ccccc3-c3ccccc3)[C@H](OC(=O)Nc3ccccc3-c3ccccc3)[C@@H](OC)O[C@@H]2CO)c1` yielded a composite z-score of 0.728.

`C=C(COC)/C(=C/C[C@@H](OC(C)=O)c1cccc(OCCO)c1)c1cnc2ccccc2c1` came in with a composite z-score of 0.98.

Molecule `Cc1ccc(S[C@]2(C(=O)NCc3ccccc3)CC(=O)N(Cc3ccccc3C(F)(F)F)[C@@H]2c2ccc(CO)cc2I)cc1` came in with a composite z-score of 0.815.

The molecule `COCCOC(=O)N1C(=O)[C@@]2(c3cc(C#CC4(O)CCCCCC4)ccc31)[C@H](C(N)=O)[C@H]1C(=O)O[C@H](c3ccccc3)[C@H](c3ccccc3)N1[C@@H]2c1ccc(OCCO)cc1` yielded a composite z-score of 0.566.

Take `COc1c(C)cc(-c2cc3c(c(CCc4ccccc4)n2)[Si](C(C)C)(C(C)C)O[C@H]3c2ccccc2)cc1C`: the composite z-score was -0.121.

`COC(=O)[C@@]1(Cc2ccc(F)cc2)[C@H]2c3cc(C(=O)N(C)C)n(Cc4cccc5ccccc45)c3C[C@H]2CN1C(=O)c1ccccc1` came in with a composite z-score of 0.86.

`CC(C)C[C@@H]1NC(=O)[C@@H]2C[C@H](C(=O)NCCCCCNC(=O)CS)[C@H](c3ccc(O)cc3)N2C1=O` yielded a composite z-score of 0.36.

`C=C[C@@H](CO)NS(=O)(=O)c1ccc(Br)cc1`: the composite z-score is -0.359.

As to `COC(=O)[C@@]1(Cc2ccc(F)cc2)[C@H]2c3cc(C(=O)N(C)C)n(CCF)c3C[C@H]2CN1C(=O)c1ccccc1`, the composite z-score was determined as 0.733.

`COC(=O)[C@@]1(Cc2ccccc2)[C@H]2c3cc(C(=O)N(C)C)n(Cc4nc5ccccc5[nH]4)c3C[C@H]2CN1C(=O)c1ccccc1` displayed a composite z-score of 0.826.

`C=C(C(=O)CC[C@@H](OC(=O)c1ccccc1-c1ccccc1C(=O)O)c1ccc(OCCO)cc1)C(C)C` displayed a composite z-score of 0.801.

`COCCOC(=O)N1C(=O)[C@@]2(c3cc(C#CCCO)ccc31)[C@H](C(=O)N1CCN(c3ncccn3)CC1)[C@H]1C(=O)O[C@H](c3ccccc3)[C@H](c3ccccc3)N1[C@@H]2c1ccc(OCCO)cc1` showed a composite z-score of 0.621.

`O=C1OC[C@@H](c2ccccc2)n2cc(/C=C/c3ccccc3)cc21` displayed a composite z-score of 0.43.

As for `CCOC(=O)C[C@H]1[C@H](OC(=O)c2cc3ccccc3oc2=O)[C@@H](NC(=O)Cc2ccc(OC)cc2)c2cc(OCCCO)ccc2N1C(=O)Cc1ccc(OC)cc1`, the composite z-score came out at 0.709.

The molecule `C=CCN1C(=O)[C@@]2(O[C@@H](CCO)[C@H]([Si](C)(C)c3ccc(OC)cc3)[C@H]2C)c2cc(N3CCCCC3=O)ccc21` gave a composite z-score of 0.429.

Regarding `COc1ccc(CCNC(=O)[C@@]2(C)c3ccccc3C(=O)N(Cc3ccc(OC(F)(F)F)cc3)[C@H]2c2ccc(CO)cc2)cc1`, the composite z-score was 0.611.

Molecule `COC(=O)[C@@]1(Cc2ccccc2)[C@H]2c3cc(C(=O)N(C)C)n(CCF)c3C[C@H]2CN1C(=O)c1ccccc1` yielded a composite z-score of 0.531.

`COc1ccc(NN2C(C(O)c3ccc(F)cc3)C=CC3C(=O)N(C4CCCCC4)C(=O)C32)cc1` (centres undefined): the composite z-score is 0.649.

`COC(=O)[C@@]1(Cc2ccc(F)cc2)[C@H]2c3cc(C(=O)N(C)C)n(Cc4ccsc4Br)c3C[C@H]2CN1C(=O)c1ccccc1` showed a composite z-score of 0.938.

Turning to `COc1ccc(NN2C(C(O)c3ccccc3)C=CC3C(=O)N(C4CCCCC4)C(=O)C32)cc1` (centres undefined), the composite z-score turned out to be 0.749.

For `C=CC[C@H](OC(=O)Nc1ccc(SC)cc1)c1ccc(O)c(F)c1`, the composite z-score was 0.577.

Take `CO[C@H]1O[C@H](CO)[C@@H](OC(=O)CCc2ccccc2)[C@@H]2OC(=O)[C@@H](Cc3ccc4ccccc4c3)C/C=C/C[C@H](Cc3ccc4ccccc4c3)C(=O)O[C@@H]12`: the composite z-score was 0.191.

For `COC(=O)[C@H](Cc1ccccc1)N1CC(C)(OC)O[C@@H](Cc2ccccc2)[C@H]1/C=C/C1CC1` (some centres undefined), the composite z-score came out at 0.348.

The molecule `C[C@H]1C2[C@H](Cc3ccccc3)NC(=O)[C@]23C(=O)N[C@@H](Cc2ccccc2)C(=O)N2CCC[C@H]2C(=O)NC/C=C/CC/C=C/C3[C@@H]2O[C@]12C` (some centres undefined) yielded a composite z-score of 0.619.

For `C=C(C(=O)CC[C@@H](OC(=O)c1ccccc1-c1ccccc1C(=O)O)c1cccc(OCCO)c1)C(C)C`, the composite z-score was 0.555.

As for `C=C(CCCC)C(=O)CC[C@H](OC(=O)c1ccccc1-c1ccccc1C(=O)O)c1cccc(OCCO)c1`, the composite z-score was 0.749.

Molecule `C=C(CCCC)/C(=C/C[C@@H](OC(C)=O)c1cccc(OCCO)c1)c1cc(C(=O)OC)ccc1OC` showed a composite z-score of 0.561.

In the case of `CCCCCN1CC=CC23O[C@@H]4/C=C\CCCOC(=O)C4[C@H]2C(=O)N(CCO)[C@@H]3C1=O` (some centres undefined), the composite z-score was found to be 0.823.
